Nrf2 ARE act = qHTS of Nrf2 Activators. AREc32 ARE-luciferase reporter (MCF7-derived line), luminescence, 24 h. Potency, µM (top dose mostly 46.1 µM), for the others: at the highest dose activation, most hits filed as activators. 410,000 tested, 0.31% active. AID 624171, 2012; note: % of control where 0% means no effect; nearly all actives have a fitted effect of over 65% in size
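ARE activation measured as luciferase luminescence (Steady-Glo, 30 min RT) in AREc32_Fluc cells after 24 hr compound exposure at 37 deg C, 5% CO2; cells seeded overnight at 1000/well in OPTI-MEM, 5% FBS.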
Nrf2 inh = Nrf2 qHTS screen for inhibitors. A549 ARE-Fluc reporter, luciferase luminescence, 18-24 h. Potency, µM (top dose mostly 46 µM), for inactives: top-dose activity change, negative = inhibition, usual class: inhibitors. 360,000 tested, 2.1% active. AID 504444, 2011; note: % is set by controls: 0 for no effect and ±100 for the full control effect; nearly all actives have a fitted effect of over 60% in size
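Nrf2 activity is the BugLite luminescence, read 15 min after reagent at room temperature, following CellTiter-Fluor cytotoxicity readout (30 min, 37C). Compound titrations were applied for 18-24 h to 5000 A549 ARE_Fluc cells/well in 5% FBS OPTI-MEM.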
A549 tox = Nrf2 qHTS screen for inhibitors: counterscreen for cytotoxicity | Potency, µM (series often up to 46 µM), for inactives: at the highest dose activity change, negative = cytotoxicity, most hits filed as inhibitors | A549 ARE-Fluc cells, CellTiter-Fluor viability, 18-24 h | 390,000 tested, 0.16% active; note: % is set by controls: 0 for no effect and ±100 for the full control effect
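A549 ARE_Fluc cells in 5% FBS OPTI-MEM were exposed to compounds in concentration-response for 18-24 h at 37 deg C. Viability was read by CellTiter-Fluor fluorescence (Ex 405/Em 525) after 30 min, before the luciferase read.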
ATXN2 expr inh = Primary qHTS for Inhibitors of ATXN expression; AID 1745845, 2022; 360,000 tested, 0.72% active; Potency, µM (top dose mostly 57 µM), inactives show at the top dose activity change, negative = inhibition, usual class: inhibitors; HEK-293 ATXN2-luciferase reporter, luminescence, 24 h; note: % is set by controls: 0 for no effect and ±100 for the full control effect; nearly all actives have a fitted effect of over 55% in size
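qHTS (up to 57 uM final) was run with 24 h compound exposure of reporter cells at 37 °C. Each well was multiplexed: SteadyGlo luminescence measured ATXN2-luciferase expression after a fluorogenic Gly-Phe-AFC viability readout (25 uM final).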
ATXN viability = Viability Counterscreen for Primary qHTS for Inhibitors of ATXN expression; Potency, µM (titrated, usually from 56.7 µM), usual class: cytotoxic; 400,000 tested, 0.49% active; S2 cells (HEK-293 line with an ATXN2-luciferase reporter) viability, CellTiter-Fluor protease fluorescence, 24 h; note: nearly all actives have a fitted effect of over 40% in size
Starred values were filed as active, the others as inactive; i = inactive; ? = inconclusive; / = no result given; ! = not confirmed by another sample; [ ] = dose if it differs, or a comment. Sampled rows, rich in hits. Any-hit rate of the full collection: about 2.9%. Calls come from the whole dose curve; as a rule, active = well fitted curve in the direction sought with a large enough effect; inconclusive = small, poorly fitted or top-dose-only effect, or another doubt; inactive = no such curve, though single readings can be large; an effect the other way counts as inactive or inconclusive. Potency is the fitted concentration of half-maximal effect.

SMILES	Nrf2 ARE act	Nrf2 inh	A549 tox	ATXN2 expr inh	ATXN viability
CC(NC(=O)/C=C/c1ccco1)c1nc2ccccc2n1Cc1cccc(Cl)c1 (stereo unspecified)	?	-1.7%	-2.3%	-16.6%	i
c1ccc(-c2nc(N3CCOCC3)c3ccccc3n2)nc1	-0.1%	-14.5%	2.4%	-25.8%	?
O=C(CN1CCOCC1)NN=Cc1ccc([N+](=O)[O-])o1	-0.6%	/	/	-31.9%	i
Cc1ccc(C)c(S(=O)(=O)N2CCCC2CNC(=O)C(=O)Nc2ccccc2)c1 (stereo unspecified)	2.3%	/	/	/	?
O=C(CNc1cccc2ccccc12)N/N=C/c1ccc([N+](=O)[O-])o1	10.1%	16.4µM*	?	?	?
CC(=O)c1ccc(-c2ccc(-c3cc(=O)oc4c(C(C)C)ccc(C)c34)cc2)cc1	0.9%	23.1µM*	-0.2%	?	i
Cc1cnc(NC(=O)CN2CCN(c3ccccn3)CC2)s1	0.2%	?	?	8.91µM*	?
COc1ccc(NS(=O)(=O)c2ccc(C(=O)N3CCN(Cc4ccccc4)CC3)cc2)cc1	-0.1%	20.6µM*	-9.4%	/	?
Cc1c(C(=O)/C=C/c2cccs2)oc2ccc(F)cc12	7.94µM*	?	1.6%	115.6%	i
CCOC(=O)CCN(c1ccccc1)S(=O)(=O)c1cc(-c2cc(C)no2)ccc1C	5.1%	?	-0.9%	/	/
CC(=O)N1CCc2c(sc3c2c(=O)n(Cc2ccccc2)c(=O)n3Cc2ccccc2F)C1	-0.9%	16.4µM*	-18.0%	-1.3%	i
Cc1cc(C)n(-c2ccc(C(=O)Nc3cccc(S(=O)(=O)N(C)C)c3)cc2)n1	-0.5%	18.4µM*	-14.5%	-24.5%	i
CCOc1ccc(-c2nnc(NC3=NCCCCC3)o2)cc1	-0.1%	?	4.4%	24.4%	i
Cc1ccc(S(=O)(=O)n2nc(C)c(C#N)c2N)cc1	0.1%	-18.8%	9.2%	-5.7%	i
COc1ccccc1OCC(=O)NNc1c2ccccc2nc2ccccc12	3.0%	20.6µM*	?	/	?
Nc1nc(-c2ccc(NC(=O)c3ccco3)cc2)cs1	-0.5%	?	-4.0%	15.8µM*	i
CSc1nn(Cc2cccc(F)c2)c(N(C(C)=O)C(C)=O)c1S(=O)(=O)c1ccccc1	-0.3%	-12.4%	-11.9%	?	17.8µM*
CCN(CC(=O)Nc1ccc(NC(C)=O)cc1)C(=O)c1c(C)nn(-c2ccc(F)cc2)c1Cl	-0.4%	-0.3%	1.1%	-0.3%	?
O=C(NC1CCN(Cc2ccccc2)CC1)c1cccc(NS(=O)(=O)c2ccc(Br)cc2)c1	1.5%	12.7%	-13.2%	?	i
c1cc2c(cc1C1=NNC(=NC3CC3)SC1)OCCO2	-3.5%	2.31µM*	3.2%	/	?
Cn1nc(C(=O)N2CCN(S(=O)(=O)c3ccc(Cl)cc3)CC2)c2ccccc2c1=O	0.1%	23.1µM*	-8.1%	-4.2%	i
NS(=O)(=O)c1ccc(N=Nc2c(=O)[nH]n3c(=O)c4c([nH]c23)CCCC4)cc1	0.3%	-4.1%	?	-16.7%	9.47µM*
COc1ccc(CCNC(=O)c2ccc3c(c2)CCN3S(=O)(=O)c2ccc(Cl)cc2)cc1	-0.4%	?	-1.5%	-8.7%	i
CCN(CC)C(=O)CSc1nc(-c2cccs2)cc(-c2cccs2)c1C#N	0.1%	18.4µM*	-20.2%	-1.9%	i
COc1ccc(-n2nc(C(=O)NCc3ccc(F)cc3)c3c4ccccc4n(C)c3c2=O)cc1	2.5%	12.3%	-5.2%	2.8%	i
SMILES	Nrf2 ARE act	Nrf2 inh	A549 tox	ATXN2 expr inh	ATXN viability
COC(=O)c1ccc(NS(=O)(=O)c2ccc(-n3cccn3)cc2)cc1	1.2%	-18.4%	7.3%	-1.2%	i
COc1ccc(Cc2noc(CN3CCN(c4ccc(Cl)cn4)CC3)n2)cc1OC	0.3%	25.9µM*	-12.4%	?	?
O=C(COc1ccc([N+](=O)[O-])cc1)N1CCN(c2nnc(-c3ccccc3)c3ccccc23)CC1	-0.1%	23.1µM*	-9.8%	/	i
Cc1cccc(NS(=O)(=O)c2cc(C(=O)N3CCc4ccccc4C3)ccc2Cl)c1C	2.8%	?	?	?	?
CCCCN(CCCC)CCCNC(=O)c1ccc2nc(N3CCCCC3)sc2c1	1.5%	?	2.8%	25.4%	i
O=C(CNC(=O)c1cccc(Cl)c1)OC(C(=O)Nc1cc(C(F)(F)F)ccc1Cl)c1ccccc1 (stereo unspecified)	/	23.1µM*	-25.4%	/	/
Cc1ccc(/C=N/Nc2nncc(-c3ccccc3)n2)o1	3.9%	16.5%	-0.9%	37.0%	i
CCC(=O)NC(C)c1cc(Cl)c2cccnc2c1O (stereo unspecified)	0.2%	-7.4%	-1.7%	8.91µM*	?
COc1ccc(Nc2c3ccccc3nc3ccccc23)cc1	4.9%	-25.5%	-8.7%	?	i
Oc1c(Cl)cc(Cl)c2cccnc12	6.4%	-25.8%	-9.5%	24.3µM*!	?
Cc1ccc(CNC(=O)COC(=O)C2CC2)cc1	-0.7%	6.6%	-1.7%	/	?
COc1ccc(NC(=O)Nc2ccc(F)cc2F)cc1	2.9%	?	6.8%	38.3%	i
CC(C)n1cc(CN2CCCC(C(=O)Nc3cccc(-c4cc5ccccc5[nH]4)c3)C2)cn1 (stereo unspecified)	-3.0%	-20.6%	-5.1%	28.2µM*	?
CS(=O)(=O)N1CCN(c2cnn(-c3ccccc3)c(=O)c2Cl)CC1	3.2%	?	1.7%	3.5%	i
NC(N)=N/N=C/c1ccc2cccc(OCc3ccccc3)c2n1	3.4%	-27.5%	-11.3%	29.9µM*	?
Cc1ccc(C(=O)NC(=S)Nc2cccc3c(C)cc(C)nc23)cc1	4.0%	4.2%	16.7%	27.1%	i
O=C(NCC1OCCc2ccccc21)c1ccc(NC(=O)c2ccc(Cl)cc2)cc1 (stereo unspecified)	7.9%	20.6µM*	?	?	?
COc1ccccc1N1CCN(C(=O)c2ccc(N3CCCCS3(=O)=O)cc2)CC1	0.1%	?	2.1%	-11.5%	i
CCC(C)NC(=O)C1CCC(CNS(=O)(=O)c2ccc3c(c2)CC(C)N3C(C)=O)CC1 (stereo unspecified)	0.3%	-2.2%	8.8%	5.6%	i
CS(=O)(=O)c1ccc(C(=O)Nc2cc(-c3ccccc3)nn2-c2ccccc2)cc1	3.3%	14.6µM*	-12.7%	-11.5%	i
N#Cc1c(N2CCN(C(=O)c3ccccc3)CC2)nc(-c2ccccc2)c2c1CCCC2	3.2%	-66.0%	?	-9.1%	i

Screens: PubChem BioAssay, National Center for Advancing Translational Sciences (NCATS)
